From PubChem
A selection: hits, their analogues and other compounds. The true share with any hit is near 8.9%.
ALDH1A1 inh: qHTS Assay for Inhibitors of Aldehyde Dehydrogenase 1 (ALDH1A1); AID 1030, 2008; Potency, µM (series often up to 75.3 µM), usual class: inhibitors; hit rate 7.3% among 220,000; Purified ALDH1A1, NADH fluorescence, propionaldehyde substrate; active = well fitted inhibition curve with a large enough effect, not every such curve was filed as active; inconclusive = small, poorly fitted or top-dose-only effect, or another doubt; inactive = no such curve, though single readings can be large or run the other way
IMPase Li inh: qHTS Assay for Identifying the Cell-Membrane Permeable IMPase Inhibitors: Potentiation with Lithium | CHO-M1 cells, IP1 TR-FRET (IP-One), carbachol + lithium | Potency, µM (titrated, usually from 59.4 µM), actives largely listed as inhibitors | hit rate 0.35% among 210,000;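 note: IP1 builds up when IMPase is blocked and the TR-FRET signal falls; nearly all actives have a fitted effect of over 50% in size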
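Steps: plate 2000 CHO-M1 cells per well and culture 16–30 h; add compound and lithium; incubate 30 min, 37C; add d2-IP1 tracer and Eu cryptate anti-IP1 antibody in lysis buffer; read after 10 min at room temperature.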
NPSR antagonist: qHTS Assay for Antagonists of the Neuropeptide S Receptor: cAMP Signal Transduction. CHO-NPSR cells, cAMP TR-FRET, antagonist mode. AID 1461, 2008. hit rate 1% among 220,000. Potency, µM (doses to about 38.3 µM), usual class: inhibitors. Q6W5P4; note: nearly all actives have a fitted effect of over 50% in size
Target sequence (Q6W5P4 whole entry, looked up): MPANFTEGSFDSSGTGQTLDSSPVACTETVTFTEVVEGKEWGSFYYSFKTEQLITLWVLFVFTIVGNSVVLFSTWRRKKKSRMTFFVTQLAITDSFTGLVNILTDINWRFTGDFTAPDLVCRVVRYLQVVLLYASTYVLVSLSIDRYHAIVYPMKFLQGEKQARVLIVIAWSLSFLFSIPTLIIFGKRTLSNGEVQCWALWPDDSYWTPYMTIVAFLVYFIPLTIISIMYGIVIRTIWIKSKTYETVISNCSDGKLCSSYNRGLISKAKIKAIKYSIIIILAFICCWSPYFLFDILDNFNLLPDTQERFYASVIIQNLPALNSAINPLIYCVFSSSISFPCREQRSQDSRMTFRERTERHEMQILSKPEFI
12-hLO inh: qHTS Assay for Inhibitors of 12-hLO (12-human lipoxygenase); Polyunsaturated fatty acid lipoxygenase ALOX12 (Homo sapiens), P18054; AID 1452, 2008; hit rate 0.12% among 150,000; purified 12-hLO, xylenol orange hydroperoxide absorbance; Potency, µM (titrated, usually from 57.1 µM), actives largely listed as inhibitors; note: nearly all actives have a fitted effect of over 55% in size
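Hydroperoxide formation by human 12-lipoxygenase from 40 uM arachidonic acid was followed colorimetrically via ferric-xylenol orange complex, using the 573/405 nm absorbance ratio. Enzyme concentration was 150 nM, with 30 min reaction at room temperature.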
IMPase inh: qHTS Assay for Identifying the Cell-Membrane Permeable IMPase Inhibitors | Inositol monophosphatase 1 (Rattus norvegicus), P97697 | inhibition (IP1 accumulation), % at 46.1 µM | CHO-M1 cells, IP1 accumulation, HTRF TR-FRET ratio | 120,000 tested, under 10 active; active = well fitted curve in the direction sought with a large enough effect in the signal ratio, not every such curve was filed as active; inconclusive = small, poorly fitted or top-dose-only effect, or a change in a side signal; inactive = no such curve, though single readings can be large or run the other way; the % refers to the signal ratio;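 note: cells stimulated with carbachol in lithium chloride buffer; higher means more IMPase inhibition seen as more IP1 and lower FRET ratio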
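Cellular IMPase inhibition is scored as a rise in cytosolic IP1, detected by competitive TR-FRET between d2-labelled IP1 and a europium anti-IP1 antibody. M1-expressing CHO cells were stimulated with carbachol for 30 min at 37C, with lithium (50 mM LiCl) present in the buffer.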
HPGD block: qHTS Assay for Inhibitors of HPGD (15-Hydroxyprostaglandin Dehydrogenase); 15-hydroxyprostaglandin dehydrogenase [NAD(+)] (Homo sapiens), P15428; purified HPGD, NADH fluorescence kinetic, PGE2 substrate; Potency, µM, most hits filed as inhibitors; hit rate 4.3% among 150,000; active = well fitted inhibition curve with a large enough effect, not every such curve was filed as active; inconclusive = small, poorly fitted or top-dose-only effect, or another doubt; inactive = no such curve, though single readings can be large or run the other way
Target sequence (P15428 whole entry, looked up): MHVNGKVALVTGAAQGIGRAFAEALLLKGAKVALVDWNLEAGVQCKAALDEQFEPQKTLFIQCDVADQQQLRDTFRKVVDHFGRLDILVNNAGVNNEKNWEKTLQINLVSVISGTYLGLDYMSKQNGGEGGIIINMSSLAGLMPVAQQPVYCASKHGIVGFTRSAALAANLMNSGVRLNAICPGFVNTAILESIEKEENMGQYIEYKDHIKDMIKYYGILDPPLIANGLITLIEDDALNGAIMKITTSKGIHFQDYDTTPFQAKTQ
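20 nM HPGD preincubated 15 min at room temperature with compound in 50 mM Tris-HCl pH 8, 0.01% Tween 20. Started with 1 mM NAD+ and 30 uM prostaglandin E2; NADH fluorescence (360/450 nm) read 5 times over 30-s intervals, last minus first.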
Numbers stand for hits; [ ] = remark or other dose. Unless noted, calls come from the whole dose curve; as a rule, active = well fitted curve in the direction sought with a large enough effect; inconclusive = small, poorly fitted or top-dose-only effect, or another doubt; inactive = no such curve, though single readings can be large; an effect the other way counts as inactive or inconclusive.

What do the screens show for `COc1ccc(C(C)=O)cc1CSc1nc2cc(C(=O)O)ccc2c(=O)n1Cc1ccccc1`?
ALDH1A1 inh: 20µM; IMPase Li inh: inactive; NPSR antagonist: inactive; 12-hLO inh: inactive; HPGD block: inconclusive

Results for Cc1ccc(C)c(-n2nnnc2SCC(=O)NNC(=O)c2ccco2)c1 ?
ALDH1A1 inh: 8.9µM; IMPase Li inh: inactive; NPSR antagonist: inactive

How did N=c1sccn1CC(=O)Nc1ccc(Cl)cc1[N+](=O)[O-] do in these assays?
ALDH1A1 inh: 28µM; NPSR antagonist: inactive

Results for Cc1nc(N2CCN(C)CC2)c2c(C)c(C(=O)Nc3ccc(F)cc3)sc2n1 ?
ALDH1A1 inh: inactive; IMPase Li inh: inactive; NPSR antagonist: inactive; 12-hLO inh: inactive; IMPase inh: inactive; HPGD block: inactive

How did O=C(c1ccc(Cl)cc1Cl)c1ncc(C(F)(F)F)cc1Cl do in these assays?
ALDH1A1 inh: inactive; IMPase Li inh: inactive; NPSR antagonist: inactive; 12-hLO inh: inactive; IMPase inh: inactive; HPGD block: inactive

How did CCCN(CCC)S(=O)(=O)c1cccc(C(=O)Nc2ccc3c(c2)OCO3)c1 do in these assays?
ALDH1A1 inh: 3.2µM; IMPase Li inh: inactive; NPSR antagonist: inconclusive; 12-hLO inh: inactive; IMPase inh: inactive; HPGD block: inactive

What do the screens show for `Cc1ccc(C)c(SCC(=O)NCc2ccco2)c1`?
ALDH1A1 inh: inconclusive; IMPase Li inh: inactive; NPSR antagonist: inactive; 12-hLO inh: inactive; IMPase inh: inactive; HPGD block: 7.9µM

How did CCCNC(=O)c1nc2ncc(Br)cn2n1 do in these assays?
ALDH1A1 inh: inactive; NPSR antagonist: inactive; 12-hLO inh: inactive; IMPase inh: inactive

How did COC(=O)c1cc2ccsc2n1Cc1nc(-c2cccc(Cl)c2)oc1C do in these assays?
ALDH1A1 inh: inactive; IMPase Li inh: inactive; NPSR antagonist: inactive; 12-hLO inh: inactive; IMPase inh: inactive; HPGD block: inactive

What do the screens show for `Cn1c(=S)[nH]c2c(c1=O)C(C)(C)Cc1ccccc1-2`?
ALDH1A1 inh: 8.9µM; IMPase Li inh: 1.4µM; NPSR antagonist: 6.3µM

How did COc1ccc(-c2nc3ccccc3o2)cc1NC(=O)c1ccc(-c2ccc(Br)cc2)o1 do in these assays?
IMPase inh: inactive

Results for Cn1c(=O)[nH]c(=O)c2c1nc(Sc1nc3ccccc3s1)n2Cc1ccccc1 ?
ALDH1A1 inh: 16µM; IMPase Li inh: inactive; NPSR antagonist: inactive; 12-hLO inh: inactive; IMPase inh: inactive; HPGD block: inactive

What do the screens show for `S=C(NC1CCCCC1)c1ccc2c(c1)OCO2`?
ALDH1A1 inh: inconclusive; IMPase Li inh: inactive; NPSR antagonist: inactive; 12-hLO inh: inactive; IMPase inh: inactive; HPGD block: 20µM

Results for O=C(NCCC1=CCCCC1)C1CCN(C(=O)Cc2ccccc2)CC1 ?
ALDH1A1 inh: 5.01µM; IMPase Li inh: inactive; NPSR antagonist: inactive

How did Cc1c(NC2=C(Cl)C(=O)N(c3ccccc3Cl)C2=O)c(=O)n(-c2ccccc2)n1C do in these assays?
ALDH1A1 inh: 35µM; IMPase Li inh: inactive; NPSR antagonist: inactive; 12-hLO inh: inactive; HPGD block: inactive

Results for O=c1[nH]c(SCc2cccc(Cl)c2)nc2c1CCCC2 ?
ALDH1A1 inh: inactive; NPSR antagonist: inactive; 12-hLO inh: inactive; IMPase inh: inactive

How did Cc1ccc2cccnc2c1NC(=S)NC(=O)c1ccccc1 do in these assays?
ALDH1A1 inh: 28.2µM; IMPase Li inh: inactive; NPSR antagonist: inactive; 12-hLO inh: inactive; IMPase inh: inactive; HPGD block: inactive

How did CCCCNC(=O)CCn1nc(-c2ccccc2)ccc1=O do in these assays?
ALDH1A1 inh: inactive; IMPase Li inh: inactive; NPSR antagonist: inactive; 12-hLO inh: inactive; IMPase inh: inactive; HPGD block: inactive

What do the screens show for `CCCC12CN3CCN(CC(C3)/C1=N\NC(=O)c1ccccc1N)C2`?
ALDH1A1 inh: inconclusive; IMPase Li inh: inactive; NPSR antagonist: inactive; 12-hLO inh: inactive; IMPase inh: inactive; HPGD block: inconclusive

Results for O=C(NC1=NCCS1)c1ccc2c(c1)C(=O)N(Cc1ccco1)C2=O ?
ALDH1A1 inh: 15.8µM; IMPase Li inh: inactive; NPSR antagonist: inactive; 12-hLO inh: inactive; IMPase inh: inactive; HPGD block: inactive

What do the screens show for `COc1cc(C(=O)N(Cc2ccco2)Cc2cc3ccccc3[nH]c2=O)cc(OC)c1OC`?
ALDH1A1 inh: 22µM; IMPase Li inh: inactive; NPSR antagonist: inactive; 12-hLO inh: inactive; IMPase inh: inactive; HPGD block: inactive

How did CCN(CC)S(=O)(=O)c1cccc(C(=O)Nc2ccc3c(c2)OCO3)c1 do in these assays?
ALDH1A1 inh: inconclusive; IMPase Li inh: inactive; NPSR antagonist: inactive

Results for CN(CCO)C(=O)C(c1ccccc1)c1ccccc1 ?
NPSR antagonist: inactive

What do the screens show for `CCOc1ccc(N2C(=O)C(CC(=O)Nc3ccc(F)cc3)N(Cc3ccccn3)C2=S)cc1` (configuration not stated)?
ALDH1A1 inh: inactive; IMPase Li inh: inactive; NPSR antagonist: inactive

Results for CCOC(=O)CNc1c(-c2ccccc2)nc2ccc(Cl)cn12 ?
ALDH1A1 inh: inconclusive; IMPase Li inh: inactive; NPSR antagonist: inactive; 12-hLO inh: inactive; IMPase inh: inactive; HPGD block: inconclusive

Results for Cc1ccc(C2/C(=C(\O)c3cnn(-c4ccccc4)c3C)C(=O)C(=O)N2CCN(C)C)o1 (configuration not stated) ?
ALDH1A1 inh: inactive; IMPase Li inh: inactive; NPSR antagonist: inactive; 12-hLO inh: inactive; IMPase inh: inactive; HPGD block: inactive

What do the screens show for `CC1(C)CC(=O)C(C(C2=C(O)CC(C)(C)CC2=O)c2cccs2)C(=O)C1` (configuration not stated)?
ALDH1A1 inh: inactive; NPSR antagonist: inactive; 12-hLO inh: inactive; IMPase inh: inactive

How did O=C(NCCC1=CCCCC1)C1CCN(S(=O)(=O)c2cccs2)CC1 do in these assays?
ALDH1A1 inh: 12.6µM; IMPase Li inh: inactive; NPSR antagonist: inactive; 12-hLO inh: inactive; IMPase inh: inactive; HPGD block: inactive

Results for CCOC(=O)C1CCN(C(c2cc3ccc(C)c(C)c3[nH]c2=O)c2nnnn2C2CCCCC2)CC1 (configuration not stated) ?
ALDH1A1 inh: 20µM; IMPase Li inh: inactive; NPSR antagonist: inconclusive; 12-hLO inh: inactive; IMPase inh: inactive; HPGD block: inactive

What do the screens show for `O=C(c1ccc(Cl)c(Cl)c1)c1cc(-c2ccccn2)c(N2CCOCC2)s1`?
ALDH1A1 inh: inconclusive; IMPase Li inh: 10µM; NPSR antagonist: inconclusive; 12-hLO inh: inactive; IMPase inh: inactive; HPGD block: inactive
